How the values were obtained:
Test in all cases: DAPPL (digital affinity profiling via proximity ligation, sequencing); 10 mM Tris-HCl pH 7.5, 50 mM NaCl, 1 mM DTT, 4% glycerol, room temperature, 30 min; GST-TFs on glutathione beads, 16-mer random dsDNA library, 0.1% formaldehyde crosslink after washing; high values mean tight binding
Conditions in all cases: protein: recombinant; tags: N-terminal GST; dsDNA, one strand shown
ELK3 = biological target: T1, ELK3 (Homo sapiens, UniProt P41970 1-407)
T1 sequence: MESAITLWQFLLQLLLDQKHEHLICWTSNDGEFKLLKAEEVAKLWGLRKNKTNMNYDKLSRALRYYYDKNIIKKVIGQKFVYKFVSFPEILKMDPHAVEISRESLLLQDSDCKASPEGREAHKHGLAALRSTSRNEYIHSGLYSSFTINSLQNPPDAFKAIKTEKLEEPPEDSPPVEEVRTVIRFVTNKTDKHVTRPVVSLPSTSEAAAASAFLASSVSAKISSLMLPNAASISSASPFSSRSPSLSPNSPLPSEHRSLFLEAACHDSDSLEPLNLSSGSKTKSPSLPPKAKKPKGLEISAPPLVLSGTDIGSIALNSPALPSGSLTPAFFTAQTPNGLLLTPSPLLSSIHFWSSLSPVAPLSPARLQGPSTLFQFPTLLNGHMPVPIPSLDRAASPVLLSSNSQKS
Summary of the method: (§1)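 GST fusions of human transcription factors were expressed in yeast and captured with glutathione beads. Once given DNA barcodes and pooled alongside a tag-only sample, they were incubated for 30 min at room temperature with 200 nmole of a random double-stranded 16-mer DNA library in Tris/NaCl/DTT/glycerol buffer, then washed, crosslinked (0.1% formaldehyde), proximity-ligated, PCR-amplified and sequenced on an Illumina NextSeq500. The binding signal of each hexamer is its read frequency for a factor divided by its frequency for the tag-only sample.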

SPIC = biological target: T2, SPIC (Homo sapiens, UniProt Q8N5J4 1-248)
T2 sequence: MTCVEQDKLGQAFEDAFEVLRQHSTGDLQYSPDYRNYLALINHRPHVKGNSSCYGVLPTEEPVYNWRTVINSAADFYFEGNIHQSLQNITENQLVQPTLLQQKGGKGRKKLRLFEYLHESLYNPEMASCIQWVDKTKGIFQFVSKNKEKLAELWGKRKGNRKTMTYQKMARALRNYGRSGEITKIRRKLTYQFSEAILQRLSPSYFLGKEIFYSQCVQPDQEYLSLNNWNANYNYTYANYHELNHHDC
Summary of the method: as §1

ELF4 = ELF4 (Homo sapiens, UniProt Q99607 1-663)
Summary of the method: as §1

ELK4 = biological target: T3, ELK4 (Homo sapiens, UniProt P28324-2 1-405)
T3 sequence: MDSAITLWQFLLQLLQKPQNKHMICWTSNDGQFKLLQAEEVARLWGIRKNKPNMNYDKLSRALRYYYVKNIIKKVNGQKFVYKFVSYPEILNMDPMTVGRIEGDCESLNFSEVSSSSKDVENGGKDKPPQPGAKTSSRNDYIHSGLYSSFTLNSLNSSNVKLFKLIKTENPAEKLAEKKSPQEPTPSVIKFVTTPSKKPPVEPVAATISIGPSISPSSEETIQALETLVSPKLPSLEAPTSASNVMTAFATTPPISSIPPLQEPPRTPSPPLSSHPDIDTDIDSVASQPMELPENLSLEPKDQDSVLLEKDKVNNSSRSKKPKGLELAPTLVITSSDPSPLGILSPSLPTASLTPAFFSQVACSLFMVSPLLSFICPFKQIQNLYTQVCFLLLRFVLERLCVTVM
Summary of the method: as §1

ERF = biological target: T4, ERF (Homo sapiens, UniProt P50548 1-548)
T4 sequence: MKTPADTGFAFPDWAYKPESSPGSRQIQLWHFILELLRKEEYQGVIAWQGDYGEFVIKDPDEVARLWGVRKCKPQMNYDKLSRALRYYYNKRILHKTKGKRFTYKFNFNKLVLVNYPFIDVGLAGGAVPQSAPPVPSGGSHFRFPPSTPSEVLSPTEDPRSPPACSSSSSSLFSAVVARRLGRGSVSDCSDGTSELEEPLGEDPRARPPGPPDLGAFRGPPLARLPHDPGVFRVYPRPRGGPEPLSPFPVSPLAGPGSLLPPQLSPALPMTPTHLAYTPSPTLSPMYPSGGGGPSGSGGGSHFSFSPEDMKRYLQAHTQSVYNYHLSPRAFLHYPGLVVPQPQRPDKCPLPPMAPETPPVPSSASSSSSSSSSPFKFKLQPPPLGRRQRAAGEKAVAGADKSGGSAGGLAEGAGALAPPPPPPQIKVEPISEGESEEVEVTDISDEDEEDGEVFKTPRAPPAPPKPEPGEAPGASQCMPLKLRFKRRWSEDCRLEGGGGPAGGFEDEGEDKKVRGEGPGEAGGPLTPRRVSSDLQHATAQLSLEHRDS
Summary of the method: as §1

ETV7 = biological target: T5, ETV7 (Homo sapiens, UniProt Q9Y603 1-341)
T5 sequence: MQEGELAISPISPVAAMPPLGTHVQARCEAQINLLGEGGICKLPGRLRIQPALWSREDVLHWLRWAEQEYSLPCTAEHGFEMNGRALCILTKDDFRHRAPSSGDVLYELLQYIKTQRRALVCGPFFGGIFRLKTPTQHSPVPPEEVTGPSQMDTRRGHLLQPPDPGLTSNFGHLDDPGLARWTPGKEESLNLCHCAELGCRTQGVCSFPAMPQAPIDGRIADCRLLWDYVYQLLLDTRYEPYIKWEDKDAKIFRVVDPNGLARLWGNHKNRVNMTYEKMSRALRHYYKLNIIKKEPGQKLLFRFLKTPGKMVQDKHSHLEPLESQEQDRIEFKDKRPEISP
Summary of the method: as §1

ELK1 = biological target: T6, ELK1 (Homo sapiens, UniProt P19419 1-428)
T6 sequence: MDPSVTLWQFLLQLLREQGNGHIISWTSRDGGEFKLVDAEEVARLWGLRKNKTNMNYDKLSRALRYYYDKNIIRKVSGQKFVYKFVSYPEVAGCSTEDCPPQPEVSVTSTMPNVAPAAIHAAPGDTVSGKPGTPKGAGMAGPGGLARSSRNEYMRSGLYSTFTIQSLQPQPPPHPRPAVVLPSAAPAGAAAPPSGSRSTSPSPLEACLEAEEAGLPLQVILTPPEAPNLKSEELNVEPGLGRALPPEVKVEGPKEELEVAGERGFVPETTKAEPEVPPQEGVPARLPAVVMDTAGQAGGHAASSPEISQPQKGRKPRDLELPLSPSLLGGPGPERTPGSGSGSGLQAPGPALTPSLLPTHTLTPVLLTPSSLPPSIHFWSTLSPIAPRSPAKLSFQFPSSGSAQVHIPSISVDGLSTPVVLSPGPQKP
Summary of the method: as §1

GABPA = biological target: T7, GABPA (Homo sapiens, UniProt Q06546 1-454)
T7 sequence: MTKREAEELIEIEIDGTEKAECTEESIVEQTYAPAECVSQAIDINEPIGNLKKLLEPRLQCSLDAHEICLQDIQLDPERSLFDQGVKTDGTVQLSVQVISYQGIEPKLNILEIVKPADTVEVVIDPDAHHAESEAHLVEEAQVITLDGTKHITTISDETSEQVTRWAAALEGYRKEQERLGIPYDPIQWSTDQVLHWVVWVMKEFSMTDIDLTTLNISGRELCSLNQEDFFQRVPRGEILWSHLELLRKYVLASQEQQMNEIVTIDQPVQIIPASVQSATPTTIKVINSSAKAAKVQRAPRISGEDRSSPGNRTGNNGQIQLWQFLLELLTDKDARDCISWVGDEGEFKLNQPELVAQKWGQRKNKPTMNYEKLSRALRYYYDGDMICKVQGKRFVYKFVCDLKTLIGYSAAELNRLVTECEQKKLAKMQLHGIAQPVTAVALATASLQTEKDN
Summary of the method: as §1

ERG = biological target: T8, ERG (Homo sapiens, UniProt P11308 1-479)
T8 sequence: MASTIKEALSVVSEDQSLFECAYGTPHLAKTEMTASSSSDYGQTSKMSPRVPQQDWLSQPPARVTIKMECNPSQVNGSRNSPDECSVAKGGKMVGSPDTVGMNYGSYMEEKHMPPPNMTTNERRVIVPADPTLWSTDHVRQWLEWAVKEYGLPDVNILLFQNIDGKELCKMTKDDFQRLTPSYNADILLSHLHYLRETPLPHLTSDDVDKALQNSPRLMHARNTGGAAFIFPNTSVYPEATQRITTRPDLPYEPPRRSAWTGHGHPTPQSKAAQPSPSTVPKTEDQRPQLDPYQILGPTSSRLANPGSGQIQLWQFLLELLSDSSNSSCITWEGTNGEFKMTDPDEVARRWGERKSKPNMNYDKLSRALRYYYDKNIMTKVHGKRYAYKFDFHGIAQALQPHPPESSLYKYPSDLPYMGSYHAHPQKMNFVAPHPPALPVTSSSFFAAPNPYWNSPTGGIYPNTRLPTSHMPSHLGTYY
Summary of the method: as §1

ELF1 = ELF1 (Homo sapiens, UniProt P32519 1-619)
Summary of the method: as §1

ETV3L = biological target: T9, ETV3L (Homo sapiens, UniProt Q6ZN32 1-361)
T9 sequence: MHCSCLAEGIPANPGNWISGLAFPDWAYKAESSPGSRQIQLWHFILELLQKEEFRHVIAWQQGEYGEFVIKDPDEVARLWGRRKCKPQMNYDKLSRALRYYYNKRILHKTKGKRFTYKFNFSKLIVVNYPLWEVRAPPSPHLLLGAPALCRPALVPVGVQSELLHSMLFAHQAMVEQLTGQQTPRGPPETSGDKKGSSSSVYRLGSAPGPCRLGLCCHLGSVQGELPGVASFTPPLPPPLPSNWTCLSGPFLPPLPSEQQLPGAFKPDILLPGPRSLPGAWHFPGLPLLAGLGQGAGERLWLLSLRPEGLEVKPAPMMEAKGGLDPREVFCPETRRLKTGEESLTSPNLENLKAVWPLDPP
Summary of the method: as §1

ETS2 = biological target: T10, ETS2 (Homo sapiens, UniProt P15036 1-469)
T10 sequence: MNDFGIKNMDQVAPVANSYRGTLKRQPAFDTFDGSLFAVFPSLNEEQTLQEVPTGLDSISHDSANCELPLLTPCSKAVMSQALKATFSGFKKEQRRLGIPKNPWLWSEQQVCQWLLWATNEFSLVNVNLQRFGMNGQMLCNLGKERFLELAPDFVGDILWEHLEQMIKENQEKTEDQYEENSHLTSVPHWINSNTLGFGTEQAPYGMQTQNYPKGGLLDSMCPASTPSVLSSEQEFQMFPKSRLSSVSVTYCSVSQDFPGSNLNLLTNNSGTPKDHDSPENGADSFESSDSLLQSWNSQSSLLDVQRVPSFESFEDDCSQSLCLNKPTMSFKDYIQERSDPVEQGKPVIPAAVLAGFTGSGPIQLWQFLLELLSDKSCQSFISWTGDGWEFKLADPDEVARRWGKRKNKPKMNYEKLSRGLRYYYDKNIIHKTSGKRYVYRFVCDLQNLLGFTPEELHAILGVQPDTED
Summary of the method: as §1

ETV3 = biological target: T11, ETV3 (Homo sapiens, UniProt P41162-2 1-143)
T11 sequence: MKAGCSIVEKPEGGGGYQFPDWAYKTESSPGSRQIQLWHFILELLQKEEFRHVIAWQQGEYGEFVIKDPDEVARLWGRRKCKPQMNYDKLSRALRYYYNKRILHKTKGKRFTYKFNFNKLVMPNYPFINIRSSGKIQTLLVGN
Summary of the method: as §1

ETV6 = ETV6 (Homo sapiens, UniProt P41212 1-452)
Summary of the method: as §1

ETV6, sequence (P41212 whole entry): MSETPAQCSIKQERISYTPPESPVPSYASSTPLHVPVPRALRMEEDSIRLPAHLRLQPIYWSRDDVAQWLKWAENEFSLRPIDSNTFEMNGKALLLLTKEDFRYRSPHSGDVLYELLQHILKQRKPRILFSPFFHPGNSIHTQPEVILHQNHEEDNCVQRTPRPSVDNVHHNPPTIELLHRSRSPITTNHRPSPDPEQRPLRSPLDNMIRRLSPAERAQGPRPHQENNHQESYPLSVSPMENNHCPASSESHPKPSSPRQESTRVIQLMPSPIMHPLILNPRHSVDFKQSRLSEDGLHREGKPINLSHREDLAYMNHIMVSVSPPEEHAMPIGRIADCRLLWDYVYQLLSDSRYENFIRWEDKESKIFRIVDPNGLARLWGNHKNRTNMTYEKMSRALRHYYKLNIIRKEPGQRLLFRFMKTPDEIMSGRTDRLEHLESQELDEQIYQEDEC
ELF1, sequence (P32519 whole entry): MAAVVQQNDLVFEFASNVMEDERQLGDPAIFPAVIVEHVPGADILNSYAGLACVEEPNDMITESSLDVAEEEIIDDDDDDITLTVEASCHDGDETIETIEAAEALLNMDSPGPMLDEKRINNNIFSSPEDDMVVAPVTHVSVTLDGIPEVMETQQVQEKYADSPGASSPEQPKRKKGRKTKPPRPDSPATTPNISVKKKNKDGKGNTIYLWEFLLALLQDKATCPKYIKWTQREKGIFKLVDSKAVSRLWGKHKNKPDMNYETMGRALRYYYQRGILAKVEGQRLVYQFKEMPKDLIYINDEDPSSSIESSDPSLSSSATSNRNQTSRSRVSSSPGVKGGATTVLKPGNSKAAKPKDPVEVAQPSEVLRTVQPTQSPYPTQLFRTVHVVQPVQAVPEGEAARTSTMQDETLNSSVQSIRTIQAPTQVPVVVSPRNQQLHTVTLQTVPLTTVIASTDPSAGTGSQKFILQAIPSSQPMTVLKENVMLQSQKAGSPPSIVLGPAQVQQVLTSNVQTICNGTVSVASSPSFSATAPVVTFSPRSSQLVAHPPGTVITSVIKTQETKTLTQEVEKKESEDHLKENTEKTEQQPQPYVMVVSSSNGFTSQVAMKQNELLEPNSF
ELF4, sequence (Q99607 whole entry): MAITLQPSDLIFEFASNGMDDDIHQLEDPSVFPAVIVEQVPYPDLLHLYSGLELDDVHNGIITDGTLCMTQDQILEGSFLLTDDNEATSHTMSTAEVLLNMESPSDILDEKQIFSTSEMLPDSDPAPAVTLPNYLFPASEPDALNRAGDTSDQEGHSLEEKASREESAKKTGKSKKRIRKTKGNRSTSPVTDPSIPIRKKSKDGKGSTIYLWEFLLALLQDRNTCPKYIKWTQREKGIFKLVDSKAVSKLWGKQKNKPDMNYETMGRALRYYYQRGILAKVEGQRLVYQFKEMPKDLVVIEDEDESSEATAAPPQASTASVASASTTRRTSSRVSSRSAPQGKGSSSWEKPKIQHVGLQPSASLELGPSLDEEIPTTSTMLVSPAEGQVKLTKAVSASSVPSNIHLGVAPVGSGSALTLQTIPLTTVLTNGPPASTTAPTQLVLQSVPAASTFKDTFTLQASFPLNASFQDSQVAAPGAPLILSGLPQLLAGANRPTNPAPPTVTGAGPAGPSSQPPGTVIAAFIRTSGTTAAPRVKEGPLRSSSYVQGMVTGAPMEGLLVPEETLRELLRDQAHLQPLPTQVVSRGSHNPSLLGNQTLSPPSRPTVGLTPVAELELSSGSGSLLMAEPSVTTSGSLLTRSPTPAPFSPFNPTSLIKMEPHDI

TGAAGA
binding signal (ELK3): 1.03 fold enrichment (6-mer frequency, TF over GST control)
binding signal (SPIC): 1.01 fold enrichment (6-mer frequency, TF over GST control)
binding signal (ELF4): 1.01 fold enrichment (6-mer frequency, TF over GST control)
binding signal (ELK4): 1.02 fold enrichment (6-mer frequency, TF over GST control)
binding signal (ERF): 1.09 fold enrichment (6-mer frequency, TF over GST control)
binding signal (ETV7): 1.04 fold enrichment (6-mer frequency, TF over GST control)

AGTCTC
binding signal (ELK1): 1.02 fold enrichment (6-mer frequency, TF over GST control)
binding signal (GABPA): 1.01 fold enrichment (6-mer frequency, TF over GST control)
binding signal (ERG): 1.06 fold enrichment (6-mer frequency, TF over GST control)
binding signal (ELF1): 1.05 fold enrichment (6-mer frequency, TF over GST control)
binding signal (ELK3): 1.03 fold enrichment (6-mer frequency, TF over GST control)
binding signal (SPIC): 1.1 fold enrichment (6-mer frequency, TF over GST control)
binding signal (ELK4): 1.05 fold enrichment (6-mer frequency, TF over GST control)
binding signal (ERF): 1.04 fold enrichment (6-mer frequency, TF over GST control)
binding signal (ETV3L): 1.06 fold enrichment (6-mer frequency, TF over GST control)
binding signal (ETS2): 1.05 fold enrichment (6-mer frequency, TF over GST control)
binding signal (ETV3): 1.09 fold enrichment (6-mer frequency, TF over GST control)
binding signal (ETV6): 1.04 fold enrichment (6-mer frequency, TF over GST control)

Source: PMC7862700, “An all-to-all approach to the identification of sequence-specific readers for epigenetic DNA modifications on cytosine”
